Screening data (PubChem)
Compounds with a hit are over-represented: about 6.1% of the library has one in this group of screens.
Gal4-VP16 FLuc – counter-screen for ROR gamma inhibitors: Gal4-VP16 reporter | Drosophila S2 Gal4-VP16 UAS-luciferase, luminescence, 20 h | Potency, µM (doses to about 53.6 µM), for inactives: top-dose activity, negative = inhibition, usual class: inhibitors | 310,000 compounds, 3.5% hits;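 also: Gal4-VP16 expression switched on by copper sulfate through the metallothionein promoter; % is scaled to controls: 0 for no effect and ±100 for the full control effect; nearly all actives have a fitted effect of over 50% in size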
HepG2 tox – kills HepG2 cells in TGF-b inhibitor counter-screen. HepG2 CAGA-GFP viability, ATP luminescence, 18 h. Potency, µM (titrated, usually from 46.1 µM), for inactives: at the highest dose activity change, negative = cytotoxicity, usual class: cytotoxic. 410,000 compounds, 0.76% hits
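CellTiter-Glo luminescence gave cytotoxicity after 18 hours at 37 degrees C. The cells were HepG2 CAGA-GFP in 1% FBS DMEM, stimulated with 500 pg/mL TGF-beta after compound addition. %Activity was normalised to no-cell wells (complete cell-killing) and DMSO (no toxicity), and curves were fitted and classified.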
ATXN2 expr inh – inhibitors of ATXN2 expression | HEK-293 ATXN2-luciferase reporter, luminescence, 24 h | Potency, µM (doses to about 57 µM), inactives show top-dose activity change, negative = inhibition, actives largely listed as inhibitors | 360,000 compounds, 0.72% hits | AID 1745845; also: % is scaled to controls: 0 for no effect and ±100 for the full control effect; nearly all actives have a fitted effect of over 55% in size
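ATXN2-luciferase reporter cells (luciferase flanked by upstream and downstream ATXN2 gene portions) were treated 24 h at 37 °C with compounds at up to 57 uM. SteadyGlo luminescence gave expression; GF-AFC fluorescence gave viability.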
ATXN viability – viability counter-screen for ATXN expression inhibitors; S2 cells (HEK-293 line with an ATXN2-luciferase reporter) viability, CellTiter-Fluor protease fluorescence, 24 h; Potency, µM (titrated, usually from 56.7 µM), usual class: cytotoxic; 400,000 compounds, 0.49% hits; also: nearly all actives have a fitted effect of over 40% in size
RORg inh – blocks mouse ROR gamma transcriptional activity; P51450; Drosophila S2 Gal4-RORgamma UAS-luciferase reporter, 20 h; Potency, µM (titrated, usually from 53.6 µM), for inactives: at the top dose activity change, negative = inhibition, usual class: inhibitors; 310,000 compounds, 5.4% hits; AID 2551; also: % is scaled to controls: 0 for no effect and ±100 for the full control effect; nearly all actives have a fitted effect of over 60% in size
Target sequence (P51450 whole entry, looked up, the tested form may be a part): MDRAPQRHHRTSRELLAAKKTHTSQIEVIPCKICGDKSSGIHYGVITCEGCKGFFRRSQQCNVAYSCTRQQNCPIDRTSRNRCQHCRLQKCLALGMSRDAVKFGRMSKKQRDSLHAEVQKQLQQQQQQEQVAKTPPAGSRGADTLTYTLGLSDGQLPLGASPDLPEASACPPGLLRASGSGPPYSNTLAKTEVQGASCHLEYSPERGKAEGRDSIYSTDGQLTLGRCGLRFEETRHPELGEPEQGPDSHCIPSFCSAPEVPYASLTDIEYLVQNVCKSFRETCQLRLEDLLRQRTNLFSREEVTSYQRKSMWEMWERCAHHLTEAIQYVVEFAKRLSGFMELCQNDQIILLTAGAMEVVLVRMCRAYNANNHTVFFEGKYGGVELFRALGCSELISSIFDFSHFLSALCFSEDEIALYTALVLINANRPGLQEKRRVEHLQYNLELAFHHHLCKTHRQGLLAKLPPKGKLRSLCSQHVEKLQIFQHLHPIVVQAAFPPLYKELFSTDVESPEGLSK
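Read-out: Photinus luciferase luminescence; inhibitors lower reporter signal. Insect Schneider cells with Gal4-ROR gamma fusion under metallothionein promoter, UAS reporter; 700 uM final copper sulfate induction, 20 hr, ambient temperature.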
TGFb inhibitor – TGF-b pathway inhibition; 410,000 compounds, 1.2% hits; HepG2 CAGA-GFP TGF-b/SMAD3 reporter, GFP fluorescence, 18 h; TGF-beta stimulated, 500 pg/mL final; Potency, µM (doses to about 46.1 µM), without a hit: top-dose activity, negative = inhibition, most hits filed as inhibitors; also: % is scaled to controls: 0 for no effect and ±100 for the full control effect; nearly all actives have a fitted effect of over 65% in size
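Cell-based qHTS in HEPG2 carrying a CAGA-GFP Smad reporter; compounds added before 500 pg/mL final TGF-beta, 18 h incubation at 37 degrees C, GFP fluorescence quantified per cell by imaging cytometry.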
Starred values were filed as active, the others as inactive; i = inactive; ? = inconclusive; · = no result given; [ ] = remark or other dose. Calls follow the shape of the dose curve; as a rule, active = well fitted curve in the direction sought with a large enough effect; inconclusive = small, poorly fitted or top-dose-only effect, or another doubt; inactive = no such curve, though single readings can be large; an effect the other way counts as inactive or inconclusive. Potency is read from the fitted curve at half-maximal effect.

SMILES	Gal4-VP16 FLuc	HepG2 tox	ATXN2 expr inh	ATXN viability	RORg inh	TGFb inhibitor
Cc1ccc(C)c(NC(=S)Nc2cccc3cnccc23)c1	9%	1%	-20%	i	?	2%
CC1CCC(C(=O)N(c2cc(C#CC(C)(C)C)sc2C(=O)O)C2CCC(O)CC2)CC1 (centres undefined)	·	·	14%	·	·	·
CC(C)OC(C)C	0%	·	·	·	3%	·
CC(C)(C)NC(=O)C(c1ccc(-c2ccccc2)cc1)N(C[C@H]1CC[C@@H]([C@@H]2CC[C@H](CO)O2)O1)C(=O)c1ccc(C(C)(C)C)cc1 (some centres undefined)	·	-96%	-28%	20µM*	·	?
CC(C)CC(=O)Nc1nc2c(s1)CC(C(C)(C)C)CC2 (centres undefined)	·	-26%	61%	i	·	-21%
Cc1ccc(OCC(=O)NC(=S)Nc2ccccn2)c(Br)c1	11µM*	11%	?	i	10µM*	17%
O=C(O)/C=C/C(=O)Nc1ccccc1C(=O)OCC(=O)c1ccc2c(c1)OCCO2	8.9µM*	-2%	-18%	i	7.9µM*	0%
O=[N+]([O-])c1ccc(Sc2ncccn2)c([N+](=O)[O-])c1	?	20µM*	?	?	7.9µM*	?
Cn1c(CSc2nc3ccccc3s2)nc2ccccc21	?	-26%	·	·	11µM*	-18%
O=C(Nc1cc(Cl)cc(Cl)c1)c1ccc(F)c(S(=O)(=O)N2CCCCCC2)c1	·	10%	·	·	·	?
COc1cc2c(NC3CCN(C)CC3)nc(N3CCN(C)CC3)nc2cc1OCCCN(C)C	·	-31%	·	·	·	9%
Nc1ccccc1NC(=O)c1ccc(CNc2nccc(-c3cccnc3)n2)cc1	·	·	69%	·	·	·
O=c1c(S(=O)(=O)c2ccc(Cl)cc2)cn(Cc2ccc(F)cc2)c2ccc(F)cc12	·	6%	-2%	i	·	-6%
Cc1cc(C)cc(NC(=O)C2CCN(S(=O)(=O)c3cn(C)cn3)CC2)c1	·	-2%	·	·	·	5%
O=C(CN1C(=O)c2ccccc2S1(=O)=O)c1ccc(F)c(F)c1	11µM*	1%	?	i	10µM*	-6%
CCN1CCc2nc(NC(=O)c3ccccc3)sc2C1	11µM*	1%	-15%	i	14µM*	0%
CCc1ccc(-c2nc(NC(=S)NC(=O)c3cccs3)sc2C)cc1	3.2µM*	-11%	-15%	i	?	9%
CN(C)C(=O)c1ccc(S(=O)(=O)c2ccc(NC(=O)[C@@](C)(O)C(F)(F)F)c(Cl)c2)cc1	·	·	-18%	·	·	·
Cc1cccc(OCCCC(=O)Nc2nc3ccccc3[nH]2)c1	-21%	-6%	13µM*	i	14µM*	?
COC(=O)COc1ccc(S(=O)(=O)Nc2cc(OC)ccc2OC)cc1	25µM*	·	·	·	5µM*	·
O=C(c1ccccc1)C(c1ccccc1)[n+]1csc2ccccc21 (centres undefined)	·	2%	·	·	·	?
Cc1ccc(NC2=CC(=O)C(=O)c3ccccc32)c(C)c1	·	5µM*	·	?	·	?
Cc1ccccc1NC(=S)NCc1ccccc1	11µM*	-4%	-3%	i	4µM*	-17%
N=c1oc2cc(O)ccc2cc1C(=O)Nc1ccc(Br)cc1	1.8µM*	1%	-24%	·	1.8µM*	-23%
O=C(Cc1ccccc1)Nc1nc(=O)c2ccccc2s1	4.5µM*	3%	5%	i	?	0%
C[C@H](NC(=O)C(=O)Nc1ccccc1C(C)(C)C)C(=O)N[C@@H](CC(=O)O)C(=O)COc1c(F)c(F)cc(F)c1F	·	·	0%	·	·	·
